Bioassay records (PubChem)
Mtb MenB inh = blocks the Mycobacterium tuberculosis MenB enzyme; MenB enzyme assay, absorbance read-out; actives 0.43% (n = 100,000); P9WNP5; inhibition, % (test concentration not listed); in the data active = inhibition above about 21%, passing the limit was not always enough
Target sequence (P9WNP5 whole entry, looked up): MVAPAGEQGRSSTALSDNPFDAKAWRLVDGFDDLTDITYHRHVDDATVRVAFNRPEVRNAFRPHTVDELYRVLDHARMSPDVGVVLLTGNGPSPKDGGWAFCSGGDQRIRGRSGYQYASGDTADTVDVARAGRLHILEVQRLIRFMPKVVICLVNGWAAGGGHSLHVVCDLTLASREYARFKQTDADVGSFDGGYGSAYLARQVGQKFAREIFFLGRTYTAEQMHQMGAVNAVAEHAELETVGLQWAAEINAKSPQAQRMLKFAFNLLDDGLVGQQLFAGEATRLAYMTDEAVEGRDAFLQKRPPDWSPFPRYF
AID504770 = E. coli YBA685 growth inhibition, screen for V. cholerae RctB inhibitors; E. coli YBA685 rctB-dependent plasmid, OD600 growth, 3 h; active compounds read low; z-score (test concentration not listed); actives 0.27% (n = 130,000); in the data active = z-score below about -2, passing the limit was not always enough
PV pol inh = inhibitors of poliovirus RNA polymerase binding and polymerization; % elongation, % (compound at 16.7 µg/mL); poliovirus polymerase elongation, fluorescence polarization; active compounds read low; actives 0.66% (n = 150,000); in the data active = % elongation below about 90%
Mtb MbtI inh = inhibitors of Mycobacterium tuberculosis siderophore enzyme MbtI. P9WFX0. purified MbtI enzyme, fluorescence intensity read-out. inhibition, % (test concentration not listed). actives 0.89% (n = 100,000); in the data active = inhibition mostly above about 56%, no sharp cut-off; inactive = mostly below about 77%
Starred values were filed as active, the others as inactive. Only some compounds are listed: those with a hit (about 1.4% of all), similar ones and a draw of the others.

Results for N#CSCC(=O)c1cccs1 ?
Mtb MenB inh: -22; AID504770: -3.7*; PV pol inh: 85*

How did CC12COC3(C(=O)Nc4ccccc4)CC1CCC32C (stereo unspecified) do in these assays?
Mtb MenB inh: 58*; AID504770: 0.05; PV pol inh: 100; Mtb MbtI inh: 0

Results for S=C(Nc1ccc2nsnc2c1)N1CCCC1 ?
Mtb MenB inh: -4; AID504770: 0.1; PV pol inh: 89*; Mtb MbtI inh: -12

How did N#CC1=C(N)OC2=C(C(=O)CCC2)C1c1ccccc1C(F)(F)F (stereo unspecified) do in these assays?
Mtb MenB inh: -40; AID504770: -0.9; PV pol inh: 102; Mtb MbtI inh: -23

How did C=CCn1c(Cc2ccc(O)c(Cl)c2)n[nH]c1=S do in these assays?
Mtb MenB inh: -18; AID504770: 2.9; PV pol inh: 101; Mtb MbtI inh: 93*

Results for C/C(N)=C(/C#N)C(=O)CSc1nnc(-c2cccnc2)n1C1CCCCC1C (stereo unspecified) ?
Mtb MenB inh: -29; AID504770: 0.5; PV pol inh: 106; Mtb MbtI inh: 13

What do the screens show for `O=C(O)/C=C/C(=O)c1ccc(F)cc1`?
AID504770: -2; PV pol inh: 43*; Mtb MbtI inh: 74*

How did O=C(COC(=O)/C=C/c1ccc(F)cc1)Nc1ncccn1 do in these assays?
Mtb MenB inh: -39; AID504770: -0.15; PV pol inh: 84*; Mtb MbtI inh: -4

Results for CCCc1ccc(OC(C)C(=O)Nc2sc3c(c2C(=O)OC)CCCCC3)cc1 (stereo unspecified) ?
PV pol inh: 86*

How did COc1ccc(C/C(N)=N/O)cc1OC do in these assays?
Mtb MenB inh: 21*; AID504770: -0.25; PV pol inh: 101; Mtb MbtI inh: 1

Results for O=C(CCc1nc2ccccc2[nH]1)NCCc1ccccc1 ?
AID504770: -0.5

Results for Cc1ccc(CC(=O)Nc2ccc3c(c2)N(C)C(=O)c2ccccc2S3)cc1 ?
PV pol inh: 70*

How did N#CSC1C=CS(=O)(=O)C1 (stereo unspecified) do in these assays?
AID504770: -4.8*

How did S=c1[nH]nc(NC2CC2)s1 do in these assays?
Mtb MenB inh: -37; AID504770: 2.2; PV pol inh: 102; Mtb MbtI inh: 89*

What do the screens show for `CNc1nc2ccccc2n2c(C)nnc12`?
Mtb MenB inh: 8; AID504770: 0.5; PV pol inh: 103; Mtb MbtI inh: -5

What do the screens show for `O=C(COc1ccc(-c2ccccc2)cc1)NCCN1CCOCC1`?
AID504770: 0.4; PV pol inh: 99; Mtb MbtI inh: -7

How did COc1ccccc1-c1cc(C(=O)Nc2sc3c(c2C#N)CCCC3)no1 do in these assays?
PV pol inh: 82*

How did O=C(CSc1nc2cc(C(=O)NCc3ccco3)ccc2c(=O)n1Cc1ccco1)c1ccccc1 do in these assays?
Mtb MenB inh: -10; AID504770: 0.1; PV pol inh: 101; Mtb MbtI inh: -11

How did Cc1sc2nc(SCC(=O)c3ccc(O)cc3O)[nH]c(=O)c2c1C do in these assays?
Mtb MenB inh: 13; AID504770: -0.05; PV pol inh: 76*; Mtb MbtI inh: 88*

What do the screens show for `CN1c2ccccc2Sc2ccccc21`?
Mtb MenB inh: -33; AID504770: 3; PV pol inh: 102; Mtb MbtI inh: -3

Results for COC(=O)c1ccc(Cn2cnc3c(cnn3C)c2=O)cc1 ?
Mtb MenB inh: -4; AID504770: -0.8; PV pol inh: 103; Mtb MbtI inh: -3

How did CCn1cc(C(=O)O)c(=O)c2cnc(N3CCNCC3)nc21 do in these assays?
Mtb MenB inh: -19; AID504770: -3.2*; PV pol inh: 98; Mtb MbtI inh: -9

What do the screens show for `S=C(c1c[nH]c2ccccc12)N1CCCC1`?
Mtb MenB inh: -30; AID504770: 0.25; PV pol inh: 102; Mtb MbtI inh: -2

What do the screens show for `O=C1NC(=O)C(=Cc2ccc(N3CCCC3)o2)C(=O)N1`?
Mtb MenB inh: -142; AID504770: -0.55; PV pol inh: 126; Mtb MbtI inh: 17

How did COc1ccc(N2CC(NC(=O)/C=C\c3ccc4c(c3)OCO4)CC2=O)cc1OC (stereo unspecified) do in these assays?
PV pol inh: 105

How did CC(C)c1ccc(-c2nnn(Cc3cc(=O)n4ccsc4n3)n2)cc1 do in these assays?
Mtb MenB inh: -4; AID504770: -2.2*; PV pol inh: 104; Mtb MbtI inh: -51

How did Cc1cccc(NC(=O)COC(=O)c2ccco2)c1 do in these assays?
Mtb MenB inh: -34; AID504770: 1.2; PV pol inh: 101; Mtb MbtI inh: 2

How did CCN1/C(=C/c2scc[n+]2C)C=C(C)c2cc(OC)c3ccccc3c21 do in these assays?
Mtb MenB inh: 2; AID504770: 0.15; PV pol inh: 56*; Mtb MbtI inh: 2

What do the screens show for `N#Cc1c(-c2cccs2)cc(-c2ccc(C(=O)O)cc2)nc1SCc1cccs1`?
Mtb MenB inh: 4; AID504770: -0.4; PV pol inh: 78*

Results for O=C(c1cc(-c2ccc(Br)cc2)nc2ccccc12)N1CCCC1 ?
AID504770: -0.25; PV pol inh: 101; Mtb MbtI inh: -4

What do the screens show for `OC1CC2CCC(C1)N2CCc1ccccc1` (stereo unspecified)?
AID504770: -1.1; Mtb MbtI inh: -2

Results for CCOC(=O)c1c(-c2ccc(C)o2)csc1NC(=S)NC(=O)N(C)C ?
Mtb MenB inh: -65; AID504770: 0.45; PV pol inh: 99; Mtb MbtI inh: 85*

Results for CC(=O)N1CCc2cc(C(O)CN3CCN(c4ccccn4)CC3)ccc21 (stereo unspecified) ?
Mtb MenB inh: -14; AID504770: -0.65; PV pol inh: 100; Mtb MbtI inh: 6

How did O=C(CC1CCCC1)OCc1ccc(Cl)cc1 do in these assays?
AID504770: 1.9; PV pol inh: 101; Mtb MbtI inh: -1

What do the screens show for `CC(C)Sc1n[nH]c(=S)s1`?
Mtb MenB inh: -104; AID504770: -0.5; PV pol inh: 88*; Mtb MbtI inh: 98*

Results for COc1ccc(CCNc2nc(C)nc3c2nnn3Cc2ccccc2)cc1OC ?
Mtb MenB inh: 39*; AID504770: -0.1; PV pol inh: 100; Mtb MbtI inh: -3

Results for Cc1ccc2c(CC(=O)N3C(=O)c4cccc(N)c4C3=O)coc2c1 ?
Mtb MenB inh: -16; AID504770: -0.45; PV pol inh: 98; Mtb MbtI inh: 2

How did COc1cc(C(=O)NC(C)C(=O)NN)cc(OC)c1OC (stereo unspecified) do in these assays?
Mtb MenB inh: -21; AID504770: -0.7; PV pol inh: 99; Mtb MbtI inh: -5

How did Cc1ccc(-n2c(N)c(C(N)=O)sc2=S)cc1C do in these assays?
Mtb MenB inh: -12; AID504770: -1; PV pol inh: 98; Mtb MbtI inh: 94*

What do the screens show for `CCSc1nc(C(=O)O)cc(=O)[nH]1`?
AID504770: 0.7

Results for CC(C)CCN1COc2ccc3c4c(oc3c2C1)C(=O)c1ccccc1C4=O ?
Mtb MenB inh: -1; AID504770: -0.3; PV pol inh: 92; Mtb MbtI inh: 3

Results for COc1ccc(Cl)cc1NC1=NC2CS(=O)(=O)CC2S1 (stereo unspecified) ?
Mtb MenB inh: -17; AID504770: 0.2; PV pol inh: 99; Mtb MbtI inh: 63*

What do the screens show for `O=c1sn(-c2ccccc2C(F)(F)F)c(=O)n1CC1CC1`?
Mtb MenB inh: 3; AID504770: -1.2; PV pol inh: 100; Mtb MbtI inh: 99*
